tim23-1 inh = growth inhibitors of tim23-1 mutant yeast; S. cerevisiae tim23-1 growth, BacTiter-Glo luminescence, 24 h; inhibition, % at 20 µM; 330,000 tested, 1.3% active;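 active = growth inhibition of the mutant yeast at or above 50%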;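 also: temperature-sensitive mutant grown at 25 °C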
NLRP3 yeast inh = blocks the NALP3 inflammasome reconstituted in yeast. Yeast reconstituted NLRP3/ASC/caspase-1, beta-gal luminescence, 24 h. inhibition, % at 10 µM. 330,000 tested, 0.39% active;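 active = inhibition of 50% or more; inactive = inhibition below 50%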
tim10-1 inh = tim10-1 yeast growth inhibition. inhibition, % at 20 µM. S. cerevisiae tim10-1 ts strain growth, BacTiter-Glo, 24 h. AID 463190. 330,000 tested, 2.2% active;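 active = inhibition of at least 40%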;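 also: mutant grown at 25 °C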
TIM10 inh = inhibits growth of TIM10 yeast strain; 330,000 tested, 1.4% active; AID 463195; S. cerevisiae TIM10 strain growth, BacTiter-Glo luminescence, 24 h; inhibition, % at 10 µM;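 active = inhibition of 40% or more at the single tested concentration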;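 also: wild-type TIM10 isogenic control strain grown at permissive 25 °C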
PfHsp90 set2 = inhibits growth of yeast expressing Plasmodium falciparum Hsp90; S. cerevisiae expressing PfHsp90, BacTiter-Glo ATP, 48 h; yeast lacking PDR1 and PDR3 efflux regulators; inhibition, % at 9.4 µM; 310,000 tested, 0.32% active; AID 504621;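 active = every replicate shows inhibition above about 80%, whatever the replicate mean, limit read from the data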
tim10-1 confirm = tim10-1 yeast growth inhibition, confirmed; shares compounds with tim10-1 inh; S. cerevisiae tim10-1 ts strain growth, BacTiter-Glo, 24 h; inhibition, % at 20 µM; 7,400 tested, 56% active;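 active = inhibition of yeast growth at or above a set limit in either of two repeat tests at 20 µM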;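 also: tim10-1 mutant grown at permissive 25 °C to find synthetic lethal compounds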
TIM10 conf = TIM10 yeast growth inhibition, confirmed; shares compounds with TIM10 inh; S. cerevisiae tim10 strain growth, BacTiter-Glo luminescence, 24 h; inhibition, % at 10 µM; 4,600 tested, 63% active; AID 463215;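 active = inhibition of yeast growth at or above a set limit in either of two replicates at 10 µM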; also: this counterscreen used the strain with wild-type TIM10
Each line names hits and unclear results; the compound was inactive in the other large screens (follow-up assays come after a bar, where shown). Only some compounds are listed: those with a hit (about 3.7% of all), similar ones and a draw of the others.

CCCCOC(=O)/C(=C\c1ccc([N+](=O)[O-])o1)NC(=O)c1ccccc1	tim10-1 inh 40.4, TIM10 inh 45.3 | tim10-1 confirm 40.0 | TIM10 conf inactive
CC1Cc2nc(SCC(=O)NCC3CCCO3)n(-c3ccc(F)cc3)c(=O)c2S1 (centres undefined)	none
O=C(/C(=C/O)N=Nc1ccccc1Cl)c1ccccc1	tim10-1 inh 43, TIM10 inh 91 | tim10-1 confirm inactive | TIM10 conf inactive
COC(=O)C(C(C)=O)C1=C/C(=N\S(=O)(=O)c2ccc(C)cc2)c2ccccc2C1=O (centres undefined)	tim10-1 inh 40, TIM10 inh 43 | tim10-1 confirm 41 | TIM10 conf inactive
Cn1c(=O)c2c(nc(N3CCN(c4ccccn4)CC3)n2Cc2ccccc2Cl)n(C)c1=O	tim10-1 inh 43.2, TIM10 inh 50.8 | tim10-1 confirm inactive | TIM10 conf 35.4
C[n+]1c2n(c3ccccc31)N=C(c1ccc(Br)cc1)CS2	tim10-1 inh 44, TIM10 inh 43 (no result: PfHsp90 set2) | tim10-1 confirm 44 | TIM10 conf 32
NNC(=O)c1cccn(Cc2cccc(C(F)(F)F)c2)c1=O	none
CCOC(=O)c1ccc2nc(NC(=O)c3cccs3)sc2c1	none
COc1cccc(-c2c(C(=O)N/N=C(\C)c3ccc(Cl)s3)nnn2-c2nonc2N)c1	none
CCCCCCCCn1ccc(=N)cc1	none
CN(C)c1cc2c3ccccc3n(C)c2cc1N	none (no result: tim23-1 inh, NLRP3 yeast inh, tim10-1 inh, TIM10 inh)
Cc1cccc(NC(=S)N=Nc2c(O)n(CN3CCOCC3)c3ccccc23)c1C	tim10-1 inh 59, TIM10 inh 59 | tim10-1 confirm 36 | TIM10 conf 41
Cc1cccc(NC(=O)c2cc([N+](=O)[O-])ccc2N2CCCCC2)n1	tim10-1 inh 43, TIM10 inh 47 | tim10-1 confirm 39 | TIM10 conf inactive
COc1ccc(C(=O)Nc2cc3c(cc2N2CCCCC2)n(C)c(=O)n3C)cc1OC	tim10-1 inh 48.3 | tim10-1 confirm inactive
CSCCC(NC(=O)COc1ccccc1)C(=O)N(C)Cc1cccc(F)c1 (centres undefined)	none
O=C(Nc1cccc(Cl)c1)c1cccc(Oc2ccc([N+](=O)[O-])cc2Cl)c1	none (no result: PfHsp90 set2)
CC(=O)Nc1ccc(S(=O)(=O)NNC(=S)NCC2CCCO2)cc1 (centres undefined)	none
COc1ccc(OCCC(=O)OCC(=O)NC2CCCCC2)cc1	none (no result: PfHsp90 set2)
Cc1ccc(NS(=O)(=O)c2cccc3nsnc23)cc1	none
CCCCN(c1ccccc1)S(=O)(=O)c1cccc(C(=O)Nc2c(C)n(C)n(-c3ccccc3)c2=O)c1	none (no result: tim23-1 inh, NLRP3 yeast inh, tim10-1 inh, TIM10 inh)
CC(=O)Nc1ccc(S(=O)(=O)N2CCSC2c2ccc(Cl)cc2)cc1 (centres undefined)	tim10-1 inh 53, TIM10 inh 40 | tim10-1 confirm 39 | TIM10 conf inactive
Oc1ccc(Cl)cc1-c1cc(-c2cccc(Br)c2)n[nH]1	tim10-1 inh 48, TIM10 inh 53 | tim10-1 confirm 37 | TIM10 conf 49
N/C(=N\OC(=O)c1ccccc1)c1ccncc1	none
COc1ccc(C2CC2/C(=N/OC(=O)c2cccs2)c2ccccc2)cc1 (centres undefined)	tim10-1 inh 63, TIM10 inh 63 | tim10-1 confirm 59 | TIM10 conf 64
C/C(=N\NC(=S)NCc1ccccc1)c1ccc2c(c1)OCCO2	tim10-1 inh 43, TIM10 inh 46 | tim10-1 confirm 49 | TIM10 conf 39
C[C@@H]1CC=C[C@H]2[C@H]1C(=O)N(Cc1ccccc1)[C@H]2c1ccc(F)c(/C=C/c2ccccc2)c1	none
Cc1[nH]c(=O)c(C(=O)/C=C/c2ccccc2F)c2c1CCCC2	tim10-1 inh 47, TIM10 inh 44 | tim10-1 confirm 52 | TIM10 conf 38
Oc1ccc(Cl)cc1-c1cc(-c2ccccc2Cl)[nH]n1	tim10-1 inh 49, TIM10 inh 41 | tim10-1 confirm 36 | TIM10 conf 37
c1ccc(Oc2nc(-c3ccccn3)nc3ccccc23)cc1	tim10-1 inh 43, TIM10 inh 50 (no result: PfHsp90 set2) | tim10-1 confirm inactive | TIM10 conf inactive
Cc1ccc(CNC(=O)c2sc3nc4c(c(C(F)(F)F)c3c2N)CCC4)cc1	none
COc1ccccc1/C=C/CN1CCCC(CCC(=O)NCc2ccccc2F)C1 (centres undefined)	tim10-1 inh 52, TIM10 inh 43 | tim10-1 confirm 36 | TIM10 conf inactive
CCOc1ccc2nc(N/C(N)=N/C(=S)Nc3cccc(C)c3)nc(C)c2c1	none
CCCS(=O)(=O)C/C(N)=N/OC(=O)c1ccc(Cl)cc1	none
CC(C)(C)c1ccc(-c2cc(-c3ccccc3O)[nH]n2)cc1	tim10-1 inh 49, TIM10 inh 41 | tim10-1 confirm 42 | TIM10 conf inactive
CC(=O)c1ccc(-c2ccc([C@H]3[C@H]4C=CC[C@@H](C)[C@@H]4C(=O)N3Cc3ccccc3)c(F)c2)cc1	none
O=C(Nc1cccc(Cl)c1)NC1CCCCC1	tim10-1 inh 41.4, TIM10 inh 49.5 (no result: PfHsp90 set2) | tim10-1 confirm 32.5 | TIM10 conf inactive
O=C(NC(=S)N1CCN(c2ccc(C(F)(F)F)cc2[N+](=O)[O-])CC1)c1cccs1	tim10-1 inh 44, TIM10 inh 40 | tim10-1 confirm inactive | TIM10 conf inactive
CCN1C(=O)c2ccc(C(=O)Nc3nccs3)cc2C1=O	none
O=[N+]([O-])c1ccc(Cn2cc(-c3cccc(C(F)(F)F)c3)nn2)cc1	tim10-1 inh 46.6 | tim10-1 confirm 32.4
Cc1cc(Br)cc2c(C(=O)NCC3CCCO3)cc(-c3cccs3)nc12 (centres undefined)	none
CC(COc1ccccc1Cc1ccccc1)N1CCCCC1 (centres undefined)	none (no result: PfHsp90 set2)
O=c1oc(-c2ccccc2)cc(Cl)c1Cl	tim10-1 inh 81.0, TIM10 inh 75.9, PfHsp90 set2 116.9 | tim10-1 confirm 86.3 | TIM10 conf 78.2
Cc1ccc2c(c1)c1c(n2C)-c2[nH]ncc2CC1	tim10-1 inh 54.9 (no result: PfHsp90 set2) | tim10-1 confirm inactive
CCOc1ccc2c(c1)c1nnc(SCC3CCCO3)nc1n2C (centres undefined)	tim10-1 inh 46.3, TIM10 inh 44.5 (no result: PfHsp90 set2) | tim10-1 confirm 30.1 | TIM10 conf 47.1
COc1ccc(C(C)=O)cc1CSc1ccc(S(=O)(=O)N2CCCCC2)cn1	none
O=C(c1ccccc1Br)N1N=C(c2ccccc2)CC1c1ccccc1F (centres undefined)	tim10-1 inh 50 | tim10-1 confirm 48
CCOC(=O)c1c(C)[nH]c(C)c1C(=O)COC(=O)c1cc2ccccc2cc1OC	none
Cc1ccc(CNS(=O)(=O)c2ccc(-c3cnc(C4CC4)o3)cc2)cc1	none
COc1ccc2c(c1)[nH]c1c(N3CCN(Cc4ccc5c(c4)OCO5)CC3)ncnc12	tim10-1 inh 47.2, TIM10 inh 46.8 | tim10-1 confirm 41.6 | TIM10 conf inactive
CO/N=C/c1ccc(N2CCN(C(=O)c3ccc(F)cc3)CC2)c([N+](=O)[O-])c1	none
O=[N+]([O-])c1ccc(-c2nc(-c3cccs3)c(-c3cccs3)[nH]2)cc1	tim10-1 inh 64.5, TIM10 inh 68.8 | tim10-1 confirm 52.0 | TIM10 conf 60.8
O=C(CCSc1nnc(-c2ccncc2)o1)Nc1ccccc1Cl	none
